# Rows were chosen to be rich in hits. Some 9.9% of all compounds tested hit in one or more screens of this group.
# Tau fibril ThT: blocks human tau fibril formation measured by thioflavin T | Potency, µM (titrated, usually from 57.4 µM), without a hit: at the highest dose activity, negative = inhibition, actives largely listed as inhibitors | P10636 | 270,000 tested, 2.1% active | recombinant tau K18 P301L, heparin-induced fibrillization, ThT fluorescence | AID 1460; further: nearly all actives have a fitted effect of over 55% in size
# Target sequence (P10636 561-689 P618L limits assumed): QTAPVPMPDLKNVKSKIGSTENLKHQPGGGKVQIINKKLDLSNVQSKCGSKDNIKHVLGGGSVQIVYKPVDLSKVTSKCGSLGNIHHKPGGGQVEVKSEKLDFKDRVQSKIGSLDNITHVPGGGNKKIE
#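 Fibril formation assay: tau K18 P301L at 15 uM with trace Alexa 594 label, heparin inducer 20 uM, pH 7 sodium acetate buffer, 37 C for 6 hr; endpoint ThT signal.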
# JMJD2E inh: blocks human JMJD2E demethylase activity. Potency, µM (series often up to 57.1 µM), inactives show at the top dose activity change, negative = inhibition, hits mostly inhibitors. 230,000 tested, 1.6% active. JMJD2E catalytic domain, FDH-coupled NADH fluorescence (FDH is formaldehyde dehydrogenase). B2RXH2; active means well fitted inhibition curve with a large enough effect, not every such curve was filed as active; inconclusive means small, poorly fitted or top-dose-only effect, or another doubt; inactive means no such curve, though single readings can be large or run the other way;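 further: 0% = wells with enzyme and -100% = buffer wells without enzyme; nearly all actives have a fitted effect of over 50% in size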
# HPGD inh: blocks human HPGD enzyme activity; AID 894; P15428; Potency, µM, without a hit: at the top dose activity change, negative = inhibition, usual class: inhibitors; purified HPGD, NADH fluorescence kinetic, PGE2 substrate; 150,000 tested, 4.3% active; active means well fitted inhibition curve with a large enough effect, not every such curve was filed as active; inconclusive means small, poorly fitted or top-dose-only effect, or another doubt; inactive means no such curve, though single readings can be large or run the other way
# Target sequence (P15428 whole entry, looked up): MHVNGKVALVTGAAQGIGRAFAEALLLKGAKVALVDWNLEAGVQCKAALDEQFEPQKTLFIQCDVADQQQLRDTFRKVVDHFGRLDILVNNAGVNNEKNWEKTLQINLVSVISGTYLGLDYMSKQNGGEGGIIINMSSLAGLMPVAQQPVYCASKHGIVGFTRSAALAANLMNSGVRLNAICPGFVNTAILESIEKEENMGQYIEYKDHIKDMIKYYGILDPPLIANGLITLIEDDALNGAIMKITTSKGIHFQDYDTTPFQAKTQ
#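 NADH formation kinetics: reaction with 30 uM PGE2 and 1 mM NAD+ (final), 20 nM enzyme, Tris-HCl pH 8 with Tween 20, after 15 min compound preincubation at room temperature. Fluorescence change, last versus first of five reads.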
# ALDH1A1 inh: blocks purified human ALDH1A1 activity | Potency, µM (titrated, usually from 75.3 µM), without a hit: at the highest dose activity, negative = inhibition, actives largely listed as inhibitors | 220,000 tested, 7.3% active | Purified ALDH1A1, NADH fluorescence, propionaldehyde substrate | P00352; active means well fitted inhibition curve with a large enough effect, not every such curve was filed as active; inconclusive means small, poorly fitted or top-dose-only effect, or another doubt; inactive means no such curve, though single readings can be large or run the other way;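 further: plate controls were no enzyme wells and a reference inhibitor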
# Tau FP inhib: blocks human tau fibril formation measured by polarization | P10636 | K18 P301L tau heparin fibrillization, Alexa594 FP, 6 h | Potency, µM (highest dose often 57.7 µM), without a hit: top-dose activity, negative = inhibition, hits mostly inhibitors | 280,000 tested, 0.39% active; further: nearly all actives have a fitted effect of over 55% in size
#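 K18 P301L tau (15 uM unlabeled/0.24 uM Alexa 594-labeled, final) + compound + heparin 20 uM final; 100 mM NaOAc pH 7; 6 hr 37 C; ThT 30 uM final added, 1 hr RT; FP ex 555/em 632 nm.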
# Tau fluor counter: counter-screen for tau fibril formation inhibitors | Potency, µM (doses to about 57.7 µM), for inactives: top-dose activity change, negative = decrease | tau K18 P301L Alexa594 fluorescence, heparin fibrillization | 280,000 tested, 0.93% active | AID 1463; further: nearly all actives have a fitted effect of over 55% in size
#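 Human tau K18 P301L (15 uM unlabeled, 0.24 uM Alexa 594-labeled) in 100 mM sodium acetate pH 7 with 20 uM heparin, 6 hr at 37 C. ThT 30 uM added, 1 hr ambient; Alexa 594 FP and total fluorescence read at 555/632 nm.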
# The depositor's hits bear a star; ? = inconclusive; . = no result given; [ ] = another dose, or the depositor's remark. Unless noted, the call rests on the fitted dose curve; in most records, active means well fitted curve in the direction sought with a large enough effect; inconclusive means small, poorly fitted or top-dose-only effect, or another doubt; inactive means no such curve, though single readings can be large; an effect the other way counts as inactive or inconclusive. Unless noted, on the % scale 0 is the no-effect control and ±100 the full control effect; potency means the concentration at half of the fitted maximal effect.
SMILES,Tau fibril ThT,JMJD2E inh,HPGD inh,ALDH1A1 inh,Tau FP inhib,Tau fluor counter
Cc1cc(C(=O)OCC(=O)c2ccc3c(c2)OCCO3)c(C)o1,?,-6%,20µM*,?,1%,-13%
Cc1ccc2scc(N3CCCC(C)C3)c(=O)c2c1 (stereo not given),?,.,.,.,-2%,-24%
Cc1cccc(CCNC(=O)c2nc(-c3ccc(Cl)cc3)n3c2CCCCC3)c1,-11%,.,.,.,1%,-9%
O=[N+]([O-])c1ccccc1OCCOc1ccccc1[N+](=O)[O-],1%,5%,.,.,-9%,-3%
O=C(NCC1CCCO1)C(=O)N/N=C/c1cc(Cl)ccc1O (stereo not given),-6%,13µM*,.,.,-8%,2%
CCC(C(=O)NCc1ccco1)N(C(=O)CNS(=O)(=O)c1ccccc1)c1ccccc1C (stereo not given),5%,20%,.,?,-2%,7%
CCN(CC)c1ccc(C(=O)NCc2nc3cccnc3n2Cc2ccc(C)cc2)cc1,?,.,.,.,5%,-29%
O=C(c1ccncc1)N1CCN(C(=O)c2cccs2)CC1,-4%,-2%,0%,10%,-1%,1%
COC(=O)N/N=C/c1cc(N=Nc2ccccc2Cl)ccc1O,1.6µM*,-9%,.,.,-2%,?
COC(=O)c1ccc(-c2nc3cc(Cl)c(N)cc3s2)cc1,?,2.5µM*,-20%,10%,-4%,-27%
O=C(/C=C/c1ccc(O)c(O)c1)c1ccc(S(=O)(=O)N2CCCCCC2)cc1,?,28µM*,?,?,13%,?
O=[N+]([O-])c1ccc(C(=S)N2CCCC2)cc1,-9%,-4%,.,?,-1%,1%
COC(=O)c1sccc1NC(=O)CC1C(=O)NCCN1C(=O)Nc1cc(Cl)ccc1OC (stereo not given),-6%,-1%,.,.,-3%,-18%
NC(=S)NNc1ccnc2cc(Cl)ccc12,?,-18%,.,1.4µM*,2%,-25%
O=C(NC1CC1)C1CCN(c2ccc(S(=O)(=O)N3CCOCC3)cc2Cl)CC1,-7%,2%,25µM*,7%,0%,-7%
COc1ccccc1CNC(=O)c1ccoc1C,-10%,4%,-22%,?,-1%,-6%
CC(C)COc1ccc(C(=O)Nc2cccc(-c3nc4ccccc4[nH]3)c2)cc1,?,.,.,.,20µM*,7.9µM*[quencher]
CCOC(=O)C(NC(=O)CC)(N1CCc2ccccc2C1)C(F)(F)F (stereo not given),22µM*,-10%,-5%,-3%,?,-16%
COc1ccc2c(c1)c1c(c(=O)n(CCc3ccccc3)c(=O)n1Cc1ccc(F)cc1)n2C,-3%,.,.,.,1%,-11%
CCOC(=O)c1cnc2ccccc2c1Nc1cccc(OC)c1,?,.,.,.,-10%,-19%
CCc1ccc(O)c(N=Cc2ccccc2O)c1,?,?,1%,?,-6%,-22%
COc1ccc(-c2noc(CN3CCCC(OCc4ccccn4)C3)n2)cc1 (stereo not given),-18%,-7%,.,.,-1%,-21%
Cc1ccc(NC(=O)CSc2nnc3[nH]c(=O)cc(-c4ccccc4)n23)cc1Cl,?,.,.,.,-3%,-27%
CN1CC(c2ccccn2)C2(SC(=S)N(Cc3ccccc3)C2=O)C12C(=O)Nc1ccccc12 (stereo not given),-13%,-10%,-3%,25µM*,-12%,-27%
Cc1cc2nc3ccc(=[N+](C)C)cc-3sc2cc1N,1.1µM*,14µM*,.,.,8.9µM*,?
SMILES,Tau fibril ThT,JMJD2E inh,HPGD inh,ALDH1A1 inh,Tau FP inhib,Tau fluor counter
O=C(Nc1ccccc1C(F)(F)F)c1cc2ncc(CCCl)cn2n1,0%,?,?,?,-2%,0%
CC(C)Sc1nc2c(c(=O)[nH]c(=O)n2C)n1CCc1ccccc1,-3%,-1%,-13%,?,-1%,3%
Cc1ccc(NC(=O)CCC(=O)OCC(=O)c2ccc(Oc3ccc([N+](=O)[O-])cc3)cc2)cc1C,-13%,-7%,-15%,-11%,-16%,-19%
Cc1ccccc1NC(=O)CSC(N)=O,25µM*,-1%,?,0.79µM*,?,-17%
Cc1ccc(C)c(C(=O)OCC(=O)Nc2ccc(N3CCOCC3)cc2)c1,?,-3%,.,2%,1%,-21%
O=C(O)C1C2C=CC(O2)C1C(=O)Nc1ccc2c(c1)OCCO2 (stereo not given),?,-3%,-6%,11µM*,3%,-2%
COC(=O)c1cc(OC)c(OC)c(OC)c1[N+](=O)[O-],-8%,-4%,.,.,4%,14%
NC(=O)C1CCN(C(=O)CN2CCCc3ccccc32)CC1,?,?,?,20µM*,0%,-11%
Cc1c(C(=O)N2CCCCC2)sc(N)c1C#N,-5%,-2%,13µM*,?,9%,3%
CC(=O)Nc1ccc(NC(=O)CCC(=O)c2ccc(C)cc2)cc1,0%,.,.,.,1%,2%
Cc1cccn2c(CN(C)CCC3CCCCO3)c(C(=O)N3CCCCC3)nc12 (stereo not given),-5%,-2%,.,3.2µM*,5%,-1%
CCOc1ccccc1C(=O)Nc1cc2c(cc1N1CCOCC1)n(C)c(=O)n2C,-12%,.,.,.,5%,-4%
O=C(OC(C(=O)Nc1cccc(C(F)(F)F)c1)c1ccccc1)C1CCCCC1 (stereo not given),-2%,-7%,-23%,14µM*,?,-25%
CCOC(=O)c1cc(C(C)(C)C)oc1CN,-3%,-5%,5%,3%,2%,-3%
COCCN1C(=O)C(CC(=O)Nc2ccccc2)SC1=Nc1ccc(OC)cc1 (stereo not given),-8%,11%,-6%,-7%,-6%,-21%
COc1ccc(-n2c(Cc3cccn3C)nnc2SCC(=O)NCC2CCCO2)cc1 (stereo not given),5%,-4%,-9%,-13%,6%,15%
Cc1ccccc1NC(=O)c1c(C)oc2ccc(O)c(CN(C)Cc3ccccc3)c12,?,.,.,.,-2%,?
Cn1c(N/N=C/c2ccccc2)nc2sc3c(c2c1=O)CCC3,?,?,-16%,-13%,6%,18µM*[quencher]
C#CCOCCOCCOCCNc1nc(N2CCN(C(=O)[C@H](CCCCN)n3cc(C(N)CO)nn3)CC2)nc(N2CCN(C(=O)[C@H](CCC(=O)O)n3cc(C(N)[C@H](C)CC)nn3)CC2)n1 (stereo not given in full),5%,-12%,.,-1%,2%,5%
COc1cccc(C(=O)NC(=S)Nc2ccc(N3CCCC3)cc2)c1,11µM*,-7%,-22%,9.5µM*,11%,?
Cc1cccc(NC(=S)NC(=O)CCc2ccccc2)c1C,-16%,-5%,-28%,13µM*,-4%,-24%
CCOc1cc(C(c2c(C)[nH][nH]c2=O)c2c(C)[nH][nH]c2=O)ccc1OCc1ccc([N+](=O)[O-])cc1,11µM*,-24%,-11%,?,-5%,?
